Each structure is given as a SMILES string. Results filed as inconclusive are left out. Active and inactive are the calls of the source. Calls follow the shape of the dose curve; as a rule, active = well fitted inhibition curve with a large enough effect in the repeat runs; inconclusive = weak or mixed curves; inactive = no such curve, though single readings can be large or run the other way.
% is scaled to controls: 0 for no effect and ±100 for the full control effect.

This assay deals with Estrogen receptor (Homo sapiens) (UniProt P03372). The experiment in a line: qHTS assay to identify small molecule antagonists of the estrogen receptor alpha (ER-alpha) signaling pathway using the BG1 cell line in the presence of 0.1 nM 17-beta-estradiol (AID 1259244). Also: nearly all actives have a fitted effect of over 50% in size. Particulars: VM7Luc4E2 (BG1) ERE-luciferase, antagonist mode, 0.1 nM E2, 22 h; series mostly up to 92.4 µM; activity change, negative = inhibition: at the top concentration. The text has this: National Center for Advancing Translational Sciences [NCATS]
Estrogen receptor (Homo sapiens), sequence (P03372 whole entry, looked up): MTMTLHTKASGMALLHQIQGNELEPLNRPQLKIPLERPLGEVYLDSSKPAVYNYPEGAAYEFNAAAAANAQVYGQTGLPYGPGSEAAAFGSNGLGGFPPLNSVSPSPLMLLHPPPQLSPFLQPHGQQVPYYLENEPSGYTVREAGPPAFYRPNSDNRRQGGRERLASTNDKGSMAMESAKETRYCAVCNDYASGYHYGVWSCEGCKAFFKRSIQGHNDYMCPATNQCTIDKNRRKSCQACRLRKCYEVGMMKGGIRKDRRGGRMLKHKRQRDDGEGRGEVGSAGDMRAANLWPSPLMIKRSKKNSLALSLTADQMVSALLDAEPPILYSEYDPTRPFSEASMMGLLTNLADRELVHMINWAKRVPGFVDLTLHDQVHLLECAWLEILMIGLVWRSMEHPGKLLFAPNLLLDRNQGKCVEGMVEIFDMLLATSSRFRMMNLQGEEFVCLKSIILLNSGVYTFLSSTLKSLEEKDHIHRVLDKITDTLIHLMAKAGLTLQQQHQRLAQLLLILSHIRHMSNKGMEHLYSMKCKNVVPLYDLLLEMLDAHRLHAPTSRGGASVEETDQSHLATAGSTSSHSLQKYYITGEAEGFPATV
NIH Chemical Genomics Center [NCGC]
U.S. Environmental Protection Agency [EPA]
National Institutes of Environmental Health Sciences [NIEHS]
National Toxicology Program [NTP]
U.S. Food and Drug Administration [FDA]
Estrogen receptor (ER), a member of the nuclear hormone receptor plays an important role in development, metabolic homeostasis and reproduction. Two subtypes of ER, ER-alpha and ER-beta, have similar expression patterns with some uniqueness in both types. Endocrine disrupting chemicals (EDCs) and their interactions with steroid hormone receptors like ER causes disruption of normal endocrine function. Therefore, it is important to understand the effect of environmental chemicals in ER signaling pathway. For identifying ER antagonists, VM7Luc4E2 cell line was used to screen against Tox21 compound libraries.
VM7Luc4E2 cell line (provided by Denison MS, University of California) endogenously express full-length ER-alpha and is stably transfected with a plasmid containing four estrogen responsive elements (ERE) upstream of a luciferase reporter gene. The current screening for identification of ER-alpha inhibitors against Tox21 compound libraries used lower concentration (0.1 nM) of 17beta-Estradiol as a stimulator.
Tox21 Assay Protocol Summary:
VM7Luc4E2 cells were cultured in phenol red free assay medium containing 10% charcoal stripped FBS for 5 days prior to the assay. The cells were dispensed at 4,000 cells/well in 4 uL of assay medium into white wall/solid-bottom 1536-well plates (Corning Life Sciences, Corning, NY) using a Multidrop Combi (ThermoFisher Scientific, Waltham, MA) dispenser. After the assay plates were incubated at 37C and 5% CO2 for 24 hr, 23 nL of compounds dissolved in DMSO, positive controls or DMSO only was transferred to the assay plates by a Pintool station (Kalypsys, San Diego, CA). The transfer of compounds was followed by the addition of 1 uL of 0.1 nM (final concentration) agonist (17beta-Estradiol)/assay medium using a Flying Reagent Dispenser (FRD, Aurora Discovery, San Diego, CA). The plates were incubated at 37C and 5% CO2 for 22 hr. For luciferase reporter gene assay, 4 uL of ONE-Glo reagent (Promega Corporation, Madison, WI) was added to each well using the FRD and after 30 min incubation at room temperature luminescence intensity was measured using ViewLux plate reader (PerkinElmer, Shelton, CT).
With `OC1OCCOC1O` (stereo not given), the “activity change, negative = inhibition” value is 2.94% (inactive). With `N[C@@H](CSCCCO)C(=O)O`, the activity change, negative = inhibition is -4.57% [at 19 µM] (inactive). Turning to `Cc1ccc2c(c1)C(=O)c1ccccc1C2=O`, the “activity change, negative = inhibition” value is 117% (inactive). Under `CC1(C)O[C@H]2CC(=O)OC[C@]23[C@H]2CC[C@@]4(C)[C@H](c5ccoc5)OC(=O)[C@H]5O[C@]54[C@]2(C)C(=O)C[C@@H]13` stands 3.73% [at 42.5 µM] (inactive); under `CCCCOC(=O)[C@H](C)O`, -5.85% (inactive). Under `CCCCCC(C)O` (stereo not given) stands 18.6% (inactive); under `CCCCCCCCCOC(=O)c1ccccc1C(=O)OCCCCCCCCC`, 24.4% (inactive). In the case of `C#CCN[C@@H]1CCc2ccccc21`, the “activity change, negative = inhibition” value is 1.64% [at 42.5 µM] (inactive). Under `CCOc1ccccc1OCC1CNCCO1` (stereo not given) stands -0.338% [at 42.5 µM] (inactive). Under `C[C@@H](O)C(=O)O` stands 2.69% (inactive).

With `O=C(CN1CCNCC1)NC1CCCCC1`, the “activity change, negative = inhibition” value is -2.86% [at 42.5 µM] (inactive). Under `N#CCC(=O)NN` stands 15.3% [at 42.5 µM] (inactive). Under `CCCCCCCCCCCCCCCCCCOCCO` stands -1.58% [at 19 µM] (inactive); under `CC(C)NC(=O)c1ccc(C=O)cc1`, 59.7% [at 42.5 µM] (inactive); under `CC(C)c1ccc(C=O)cc1`, -0.221% (inactive). Under `CCCC(=O)OC/C=C(\C)CCC=C(C)C` stands 8.67% (inactive); under `CCC(=O)Oc1ccc2c(c1)CC[C@@H]1[C@@H]2CC[C@@]2(C)[C@H]1C[C@@H](OC(=O)CC)[C@@H]2OC(=O)CC`, -0.419% [at 42.5 µM] (inactive); under `NCCOCCN`, 13% (inactive). For the compound `CC1=C(C(=O)O)N2C(=O)[C@@H](NC(=O)[C@H](N)c3ccccc3)[C@H]2SC1`, the “activity change, negative = inhibition” value was 9.58% [at 42.5 µM] (inactive). Under `C[C@H]1[C@@H](c2ccccc2)NC(=O)N1C` stands 25.3% (inactive); under `CC(C)OC(=O)OCOP(=O)(CO[C@H](C)Cn1cnc2c(N)ncnc21)OCOC(=O)OC(C)C`, -20.6% [at 42.5 µM] (inactive). Under `O=C1c2ccccc2C(=O)c2cc(Cl)ccc21` stands 6.71% [at 8.39 µM] (inactive). Under `CCCCCCCCCCCCCCCCCC#N` stands -4.84% (inactive); under `CC1OCCC1=O` (stereo not given), 0.0576% (inactive).

On to `CC(C)C[C@@H]1[C@H](c2ccccc2)OC(=O)N1CCCN1CCCCCC1`, for which the “activity change, negative = inhibition” value is 1.52% [at 42.5 µM] (inactive).

`CCc1occc(=O)c1O`: the “activity change, negative = inhibition” value was 1.34% (inactive). Under `CC1(C)CC(OC(=O)CCCCCCCCC(=O)OC2CC(C)(C)NC(C)(C)C2)CC(C)(C)N1` stands -2.8% [at 19 µM] (inactive); under `c1ccc(B(c2ccccc2)c2ccccc2)cc1`, 56.3% (inactive). Under `CCO` stands -2.54% (inactive); under `O=C(O)CCCCCC(=O)O`, 6.35% (inactive); under `C=CCSSCCC`, 12% (inactive). Under `CC(S)C(C)S` (stereo not given) stands -12% (inactive); under `CN(C)CCCCl`, 23.4% (inactive). Take `CC(C)C1OCCN1CCOC(=O)NCCCCCCNC(=O)OCCN1CCOC1C(C)C` (stereo not given): the “activity change, negative = inhibition” value is -0.208% (inactive). Turning to `CCCCCCC1(C)CCC(=O)O1` (stereo not given), the “activity change, negative = inhibition” value is -3.26% (inactive). `Cc1ccccc1C(N)=O`: the “activity change, negative = inhibition” value was 16.9% (inactive). Under `CCC/C=C(\C=O)CC` stands -1.63% (inactive); under `CC(=O)C1C(=O)C=C(C)OC1=O` (stereo not given), 13.3% (inactive).

Consider `CCCCCCCCCCCCCCC(=O)NC(CO)CCCCCCCCCCCCCC` (stereo not given), for which the “activity change, negative = inhibition” value was 5.18% (inactive). Under `N#Cc1ccccc1O` stands -10.8% (inactive).
